# ClpP mod: qHTS Assay for Activators of ClpP; ATP-dependent Clp protease proteolytic subunit (Bacillus subtilis (strain 168)), P80244; purified B. subtilis ClpP, FRET peptide cleavage, 20 min; Potency, µM (doses to about 57.5 µM), for inactives: at the highest dose activity change, negative = active; actives 1.9% (n = 340,000); AID 651965, 2013; active = well fitted falling curve with a large enough effect; inconclusive = small, poorly fitted or top-dose-only effect; inactive = no such curve, though single readings can be large or run the other way; also: potency is read from the fitted curve at half-maximal effect; the source files actives as falling curves though it sought activators and does not explain the sign; nearly all actives have a fitted effect of over 65% in size
# Target sequence (P80244 whole entry, looked up): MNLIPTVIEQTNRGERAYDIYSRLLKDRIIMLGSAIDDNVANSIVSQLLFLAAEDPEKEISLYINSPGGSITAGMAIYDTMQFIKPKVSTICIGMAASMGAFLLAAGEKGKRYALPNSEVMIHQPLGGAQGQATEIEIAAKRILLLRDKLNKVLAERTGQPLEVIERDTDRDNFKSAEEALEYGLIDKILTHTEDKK
#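 FRET quenching reversal measured ClpP activation: 10 microg/mL B. subtilis ClpP at pH 8 with the FRET-FV decapeptide, read at 430 nm after 320 nm excitation. The 20-min minus 0-min signal was scaled between DMSO/no-enzyme wells and ADEP (5.8 microM final).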
# TDP1 cell noCPT: qHTS for Inhibitors of human tyrosyl-DNA phosphodiesterase 1 (TDP1): qHTS in cells in absence of CPT | Potency, µM (highest dose often 46.2 µM), for the others: top-dose activity change, negative = growth inhibition, hits mostly inhibitors | DT40 Tdp1-/- hTDP1 cells, no CPT, ATP luminescence, 48 h | actives 15% (n = 420,000); also: potency is read from the fitted curve at half-maximal effect; % is scaled to controls: 0 for no effect and ±100 for the full control effect; nearly all actives have a fitted effect of over 55% in size
#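 DT40 Tdp1-/-;hTDP1 cells, no CPT (DMSO vehicle only), 400 cells/well; compounds pin-transferred; ≥48 hr, 37 °C; CellTiter-Glo 30 min RT dark, luminescence read.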
# DRD3 antagonist: D3 dopamine receptor (human) antagonism. AID 652054. D3R cells, DiscoveRx beta-arrestin luminescence, antagonist mode; stronger effect = lower value. P35462. actives 2.5% (n = 360,000). max response, negative = inhibition, %; in the data active = max response below about -50%; inconclusive = no clear call, values can overlap the other calls; also: % is scaled to controls: 0 for no effect and ±100 for the full control effect
# Target sequence (P35462 whole entry, looked up): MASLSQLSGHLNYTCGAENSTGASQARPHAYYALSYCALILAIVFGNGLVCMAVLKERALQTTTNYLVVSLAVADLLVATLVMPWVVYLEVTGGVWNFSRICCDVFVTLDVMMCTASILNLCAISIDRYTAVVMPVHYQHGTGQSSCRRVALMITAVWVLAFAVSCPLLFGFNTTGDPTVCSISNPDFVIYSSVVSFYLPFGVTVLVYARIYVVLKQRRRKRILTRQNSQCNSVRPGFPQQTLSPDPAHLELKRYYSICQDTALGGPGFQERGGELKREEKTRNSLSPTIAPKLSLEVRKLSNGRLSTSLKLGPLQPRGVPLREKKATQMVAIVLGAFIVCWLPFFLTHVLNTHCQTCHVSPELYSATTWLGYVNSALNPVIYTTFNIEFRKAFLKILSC
#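 Cells expressing the human receptor were seeded at 1500 cells/well, incubated overnight at 37 degrees C in 5% CO2, then exposed to library compounds with dopamine controls for 90 minutes at 37 degrees C before luminescent detection.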
# IL1B secr inh: blocks inflammasome-driven IL-1 beta release; THP-1 LPS/ATP IL-1B secretion, AlphaLISA, 16 h; stronger effect = lower value; activity change, % at 57.5 µM; actives 4.7% (n = 360,000); AID 743279; in the data active = activity change below about -50%; inconclusive = mostly about -30% to -49%; also: % is scaled to controls: 0 for no effect and ±100 for the full control effect
#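 THP-1 cells pretreated 1 hr with compounds (up to 57.5 uM final), then stimulated with LPS (250 ng/mL final) plus ATP (1.25 mM final); secreted IL-1B measured by AlphaLISA after 16 hr, decreased signal indicating inhibition.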
# D3 ag: agonists of human D3 dopamine receptor; D3R DiscoveRx beta-arrestin cells, luminescence, 90 min; max activation, %; actives 0.58% (n = 410,000); AID 652048; in the data active = max activation above about 30%; also: 0% is about no effect
#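 Agonist mode: compounds and dopamine controls were applied to plated cells for 90 min at 37 degrees C after an overnight attachment at 1500 cells/well. Luminescent read-out followed 30 - 60 minutes at room temperature with DiscoveRx detection reagent.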
# DT40 TDP1 CPT: DT40-hTDP1 cell growth loss with CPT. chicken DT40 Tdp1-/-;hTDP1 cells + 20 nM CPT, ATP luminescence, 48 h. Potency, µM (series often up to 46.2 µM), inactives show top-dose activity change, negative = growth inhibition, hits mostly inhibitors. actives 12% (n = 420,000). AID 686979; also: potency is read from the fitted curve at half-maximal effect; % is scaled to controls: 0 for no effect and ±100 for the full control effect; nearly all actives have a fitted effect of over 55% in size
#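 Chicken DT40 Tdp1-/- cells complemented with human TDP1, 400 cells/well, exposed to compounds plus 20 nM camptothecin for at least 48 h at 37 C; viability read as ATP content by CellTiter-Glo luminescence.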
# * = called active by the depositor; ? = inconclusive; / = not tested or not shown; ! = a repeat was not active; [ ] = dose if it differs, or a comment. The list is not random: actives were taken first. Their share in the collection is about 21%. Unless noted, calls follow the shape of the dose curve; as a rule, active = well fitted inhibition curve with a large enough effect; inconclusive = small, poorly fitted or top-dose-only effect; inactive = flat fitted curve, though single readings scatter.
SMILES,ClpP mod,TDP1 cell noCPT,DRD3 antagonist,IL1B secr inh,D3 ag,DT40 TDP1 CPT
N#Cc1c(-c2ccco2)cc(-c2ccc(F)cc2)nc1N,35µM*,18µM*,-5,-2,3,?
CCN1CCN(c2c(S(=O)(=O)c3ccc(C)c(C)c3)cnc3cc(OC)c(OC)cc23)CC1,-3%,?,/,/,-15,15µM*
COc1ccc(Cn2c(=O)[nH]c3cc(C(=O)N4CCN(c5ccccc5OC)CC4)ccc3c2=O)cc1,95%,23µM*,14,-7,24,?
COc1cccc(/C=C/c2nc(C#N)c(N3CCCCCC3)o2)c1,4%,18µM*,/,/,3,?
C[C@]12CCC(=O)C=C1CCC1C2C(O)C[C@]2(C)C1CC[C@]2(O)C(=O)CO (some centres not stated),/,-14%,/,/,/,0%
Clc1ccc(/C=C/c2ccnc3ccccc23)c(Cl)c1,-7%,3.5µM*,/,/,/,5.6µM*
Cc1cc(OCC(=O)N2CCC(C(=O)O)CC2)c2c(C)cc(=O)oc2c1,4%,-7%,-11,7,-18,7%
CC1CCCCC1n1c(=S)[nH]c2ccccc2c1=O (configuration not stated),-6%,?,22,22,-10,23µM*
COc1ccc(NC(=O)c2cc(-c3ccccc3O)n[nH]2)cc1Cl,/,?,-20,-9,-8,-15%
O=C(CSc1ccccc1C(=O)O)Nc1ccc2c(c1)OCO2,-3%,28%,-15,12,3,-5%
Cc1c(Cl)cccc1N1C(N)=C(C#N)C(c2cc(CN3CCOCC3)cs2)C2=C1CCCC2=O (configuration not stated),-7%,?,/,/,-11,?
CCCc1cc(=O)oc2cc(OCc3cc(OC)c(OC)c(OC)c3)c(Cl)cc12,-3%,?,-19,9,-1,?
CC(=O)N(c1ccccc1)c1nc(/C=C/C(=O)O)cs1,/,-13%,-7,1,9,-19%
Cc1ccc(C(=O)Nc2cc3ccccc3oc2=O)cc1,/,3.7µM*,19,37,12,2.1µM*
Cc1ccc(S(=O)(=O)N(C)C)cc1NC(=O)CSc1nncs1,-6%,9%,-20,12,5,-2%
COc1ccccc1OCC(=O)NCC(c1ccc(Cl)cc1)N1CCOCC1 (configuration not stated),0%,?,/,/,1,?
COC(=O)[C@@]12CCCCN1[C@H](c1ccc(-c3ccc(C(C)=O)cc3)c(OC)c1)[C@@H]1C(=O)N(C)C(=O)[C@@H]12,-1%,15µM*,8,-5,-13,16µM*
COc1cc(C)ccc1OCCSc1nc(-c2cccc(C)c2)nc2cc(=O)[nH]n12,-17%,21µM*,/,/,-3,16µM*
COc1ccc(CNS(=O)(=O)c2ccc3c(c2)N(C(C)=O)CC(C)S3)cc1 (configuration not stated),/,9.2µM*,3,-3,7,?
O=C(OC1CCCCC1=O)c1ccc(F)c(S(=O)(=O)N2CCOCC2)c1 (configuration not stated),0%,2%,23,1,5,2%
COc1ccc(N2CCN(C(=O)Cn3cnc4c(cnn4-c4ccc(C)cc4)c3=O)CC2)cc1,1%,9%,1,19,1,15%
CSc1cc2c(cc1C(F)(F)F)N(C(=O)Nc1cccnc1)CC2,/,-4%,/,/,/,-4%
Cc1nc2ccccc2n1-c1nc(-c2ccco2)cc(C(F)(F)F)n1,-5%,2.9µM*,8,?,26,3.7µM*
CN(CCO)C(=O)c1cn(C2CCCN(Cc3ccc4ccccc4c3)C2)nn1 (configuration not stated),/,-20%,/,/,/,-7%
Cc1cccc(C)c1NC(=O)CNC(=O)C(C)N1CCN(c2cccc(Cl)c2)CC1 (configuration not stated),1%,?,1,0,4,?
SMILES,ClpP mod,TDP1 cell noCPT,DRD3 antagonist,IL1B secr inh,D3 ag,DT40 TDP1 CPT
CCNc1nc(SCC(=O)Nc2ccc(Cl)c(Cl)c2)nc(N(C)C)n1,1%,15µM*,-14,13,-1,?
O=C(NCC1CCCCC1)c1cc(S(=O)(=O)N2CCOCC2)ccc1F,1%,?,-2,14,-2,-28%
O=C(CCCO)c1ccc2c(c1)OCCO2,-16%,-9%,-21,-5,-5,-26%
COc1ccc(-c2cc(Cl)cc3c(=O)c4ccccc4n(C)c23)cc1F,?,21µM*,4,-12,14,18µM*
Cc1cc(Br)cn2c(Cc3ccsc3)c(C3CCCCC3)nc12,-10%,?,-2,0,6,?
COc1ccc(/C=C2\C(=O)OCc3cc(OC)c(OC)cc32)cc1OC,-2%,-35%,0,-51*,0,?
O=C(COc1cc(F)ccc1[N+](=O)[O-])Nc1ccc(N2CCCCC2)cc1,-3%,?,0,-67*,4,?
COc1ccc(-c2ccc(OC)cc2)cc1,-7%,1%,?,-11,2,6%
Cc1ccc(S(=O)(=O)N2CCCN(S(=O)(=O)c3ccc4ccccc4c3)CC2)cc1,-1%,?,21,-16,1,8.2µM*
COc1ccc(C(=O)N/C=C/n2cnc3cc(C(F)(F)F)ccc32)cc1,/,-5%,-6,-2,-3,-5%
Cc1cc(C)n(CCC(=O)N2c3ccccc3CC2C)n1 (configuration not stated),2%,?,-8,-2,0,?
Nc1ccn([C@@H]2O[C@H](CNC(=O)[C@@H](N)CSCc3ccccc3)[C@@H](O)[C@H]2O)c(=O)n1,9%,-17%,-17,13,-8,-17%
Nc1ccc(/C=C/c2ccnc3ccccc23)c(N)c1,-1%,?,/,/,/,10µM*
CCOC(=O)c1cnc(SCC(=O)Nc2ccc(N3CCOCC3)c(Cl)c2)nc1N,-2%,13µM*,-11,-8,5,?
CC12CCC(=O)N1C(C(=O)Nc1nc3ccc(Cl)cc3s1)CS2 (configuration not stated),/,?,-11,-84*,-3,4%

# Source: PubChem
